Reference: PubChem BioAssay (NCI)
Compounds without any hit were thinned out: in the full panel of roughly 79,000, 15% have a hit. The source made the active and inactive calls. No stated cut-off is given here; in the data, active means growth inhibition above about 70%; inactive means the rest.

Legend:
[1] = NCI Yeast Anticancer Drug Screen. Data for the rad50 strain (AID 155);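 further: 0% = growth of vehicle-only cultures of the same strain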; conditions: S. cerevisiae rad50 strain growth inhibition, hits give high values
Method in brief: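 Inhibition values express reduced yeast growth in compound-treated cultures relative to vehicle-treated controls.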

[2] = NCI Yeast Anticancer Drug Screen. Data for the mec2-1 strain (AID 157); conditions: S. cerevisiae mec2-1 strain, hits give high values
Method in brief: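 Vehicle-treated cultures served as reference for growth inhibition of compound-exposed mec2-1 yeast.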

[3] = NCI Yeast Anticancer Drug Screen. Data for the sgs1 mgt1 strain (AID 161);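 further: 0% = growth of cultures given vehicle only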; conditions: S. cerevisiae sgs1 mgt1 strain, hits give high values
Method in brief: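 Test agents were incubated with a DNA-repair-mutant yeast strain. Growth was then read and compared against vehicle-treated controls.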

[4] = NCI Yeast Anticancer Drug Screen. Data for the cln2 rad14 strain (AID 165);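 further: 0% = growth equal to vehicle treated cultures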; conditions: S. cerevisiae cln2 rad14 strain, hits give high values
Method in brief: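 Each compound was tested on cln2 rad14 yeast. Inhibition of growth was calculated against vehicle-exposed controls.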

[5] = NCI Yeast Anticancer Drug Screen. Data for the bub3 strain (AID 167); conditions: S. cerevisiae bub3 mutant strain, hits give high values
Method in brief: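 Steps: expose the mutant yeast strain to compound; grow alongside vehicle-treated cultures; measure growth; express inhibition against the vehicle cultures.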

[6] = NCI Yeast Anticancer Drug Screen. Data for the mlh1 rad18 strain (AID 175); conditions: S. cerevisiae mlh1 rad18 strain growth inhibition, hits give high values
Method in brief: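 Vehicle-treated cultures served as the reference for growth inhibition in a yeast strain carrying DNA damage repair alterations exposed to each compound.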

[7] = at 5.0 µM (retest, dose inferred, filed as 0.5)
[8] = at 50.0 µM (retest, dose inferred, filed as 5.0)

Measured: growth inhibition

O=C(OCCN=c1c2ccccc2ccc2ccccc12)c1ccccc1
inactive: [1]; [7] 0% | [1]; at 50.0 µM 42% | [2]; [7] -14% | [2]; at 50.0 µM 31.4% | [3]; [7] -43% | [3]; at 50.0 µM 65.3% | [4]; [7] 22% | [4]; [8] 36% | [4]; at 50.0 µM 29.8% | [5]; [7] 2% | [6]; [7] -19% | [6]; at 50.0 µM 15.7%
active: [1]; [8] 97% | [2]; [8] 94% | [3]; [8] 83% | [5]; [8] 98% | [5]; at 50.0 µM 71% | [6]; [8] 98%

COc1cc(N=Nc2ccccc2)cc(/C=N/NC(N)=S)c1O
inactive: [1]; [7] -2% | [1]; [8] 46% | [2]; [7] 3% | [2]; [8] 59% | [2]; at 50.0 µM 67.2% | [3]; [7] 9% | [4]; [7] -9% | [4]; [8] 37% | [5]; [7] 1% | [5]; [8] 61% | [5]; at 50.0 µM 58.3% | [6]; [7] 4%
active: [1]; at 50.0 µM 73.8% | [3]; [8] 85% | [3]; at 50.0 µM 88.8% | [4]; at 50.0 µM 78.8% | [6]; [8] 73% | [6]; at 50.0 µM 90.8%

CC(C)OC(=O)CCCCCC1CCCCC1
inactive: [1]; [7] 6% | [1]; [8] 9% | [1]; at 50.0 µM 0.95% | [2]; [7] -2% | [2]; [8] 2% | [2]; at 50.0 µM 13.5% | [3]; [7] 3% | [3]; [8] 11% | [3]; at 50.0 µM 1.4% | [4]; [7] 10% | [4]; [8] 6% | [4]; at 50.0 µM 31.7% | [5]; [7] 8% | [5]; [8] 3% | [5]; at 50.0 µM -0.25% | [6]; [7] 4% | [6]; [8] 7% | [6]; at 50.0 µM 8.8%

Nc1cc(Cl)ccc1C(=O)O
inactive: [1]; [7] 34% | [2]; [7] 7% | [2]; [8] 32% | [3]; [7] 14% | [3]; [8] 39% | [3]; at 50.0 µM 49.8% | [4]; [7] -2% | [4]; [8] 30% | [4]; at 50.0 µM 42.7% | [6]; [7] 21% | [6]; [8] 59% | [6]; at 50.0 µM 50.2%
active: [1]; [8] 78% | [1]; at 50.0 µM 81.2% | [2]; at 50.0 µM 91.7%

O=C1Nc2ccc([N+](=O)[O-])c3c([N+](=O)[O-])ccc1c23
inactive: [1]; [7] 4% | [2]; [7] 11% | [2]; at 50.0 µM 47.4% | [3]; [7] 3% | [3]; at 50.0 µM 57.5% | [4]; [7] 0% | [4]; [8] 39% | [4]; at 50.0 µM 69.8% | [6]; [7] 47%
active: [1]; [8] 82% | [1]; at 50.0 µM 79% | [2]; [8] 81% | [3]; [8] 88% | [6]; [8] 94% | [6]; at 50.0 µM 90.7%

N#Cc1cccc2c1Sc1ccccc1N2
active: [1]; at 50.0 µM 88.6% | [2]; at 50.0 µM 92.8% | [3]; at 50.0 µM 89.2% | [4]; at 50.0 µM 90.1% | [5]; at 50.0 µM 91.3%
inactive: [1]; [7] 22% | [1]; [8] 31% | [2]; [7] 6% | [2]; [8] -9% | [3]; [7] 1% | [3]; [8] 6% | [4]; [7] -5% | [4]; [8] -6% | [5]; [7] -26% | [5]; [8] 6% | [6]; [7] -7% | [6]; [8] 7% | [6]; at 50.0 µM 60.5%

CCOc1ccc2c(c1)nc1cc(Cl)ccc1[n+]2C
active: [1]; [8] 81% | [1]; at 50.0 µM 85.5% | [2]; [8] 84% | [2]; at 50.0 µM 87.2% | [3]; [8] 82% | [3]; at 50.0 µM 86.5% | [4]; at 50.0 µM 75.2% | [6]; [8] 81% | [6]; at 50.0 µM 89.7%
inactive: [1]; [7] 9% | [2]; [7] 12% | [3]; [7] -2% | [4]; [7] 8% | [4]; [8] 68% | [6]; [7] 18%

COc1cccc2c1C(=O)c1c(O)c3c(c(O)c1C2=O)C[C@@](O)(C(C)=O)C[C@@H]3OC1CC(N(CCO)Cc2ccccc2)C(O)C(C)O1 (stereo partly specified)
active: [1]; [7] 97% | [1]; [8] 99% | [1]; at 50.0 µM 91.2% | [2]; [7] 99% | [2]; [8] 100% | [2]; at 50.0 µM 91.3% | [3]; [7] 95% | [3]; [8] 99% | [3]; at 50.0 µM 91.5% | [4]; [7] 90% | [4]; [8] 97% | [4]; at 50.0 µM 90.8% | [5]; [7] 98% | [5]; [8] 99% | [5]; at 50.0 µM 89.4% | [6]; [7] 95% | [6]; [8] 99% | [6]; at 50.0 µM 90.8%

Nc1ccccc1Sc1ccc(F)cc1[N+](=O)[O-]
active: [1]; [8] 85% | [1]; at 50.0 µM 71% | [2]; at 50.0 µM 89.8% | [3]; [8] 76% | [3]; at 50.0 µM 89.1% | [4]; at 50.0 µM 72.3% | [5]; [8] 85% | [5]; at 50.0 µM 88.8% | [6]; [8] 93% | [6]; at 50.0 µM 88.5%
inactive: [1]; [7] -6% | [2]; [7] -19% | [2]; [8] 26% | [3]; [7] 2% | [4]; [7] -6% | [4]; [8] 59% | [5]; [7] -3% | [6]; [7] -4%

O=[N+]([O-])c1cccc(/C=N/Nc2ccc3ccccc3n2)c1O
inactive: [1]; [7] 30% | [1]; [8] 20% | [2]; [7] 1% | [2]; [8] -23% | [3]; [7] 26% | [3]; [8] 24% | [4]; [7] 1% | [4]; [8] 3% | [5]; [7] 2% | [5]; [8] 7% | [6]; [7] 16% | [6]; [8] 14%
active: [1]; at 50.0 µM 98% | [2]; at 50.0 µM 98.8% | [3]; at 50.0 µM 97.4% | [4]; at 50.0 µM 93.3% | [5]; at 50.0 µM 97.8% | [6]; at 50.0 µM 97.5%
